Test results from the supplement of paper PMC10849652.
Targets with a hit are over-represented here; the source holds about 7,900 in all. About 0.6% of all pairs of compound and target were hits.

Assays:
Test in all cases: log2 fold change, soluble protein after heating vs DMSO (PISA); higher = thermal stabilisation; K562 cells, 10 uM, 30 min; active = over 0.2 and 3.5 SD of the protein, either way, in both replicates (recomputed)
[1] = compound: C1=CC=C(C=C1)[C@H](COC2=CC3=C(C=C2)NC(=O)N3)NC(=O)C4=CC=CN(C4=O)CC5=CC(=C(C=C5)F)F
How it was run: (§1)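 K562 cells (2×10^6 cells/mL) were treated with 10 μM compound for 30 min, and aliquots were heated for 3 min over 48°C-58°C. Pooled aliquots were extracted in PBS with 0.5% NP-40 at 4°C, and the supernatant after 21,000xg for 90 min was measured by TMTpro 16plex LC-MS/MS with channel sums equalised. Reported thermal stability, relative to control samples and from duplicates, is a log2 fold change.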

[2] = compound: CC1=C2C(=CC=C1)N=C(N(C2=O)C3=CC=CC=C3C)CN4C=NC5=C(N=CN=C54)N
How it was run: as §1

[3] = compound: Cc1sc2c(c1C)C(c1ccc(Cl)cc1)=N[C@@H](CC(=O)OC(C)(C)C)c1nnc(C)n1-2
How it was run: as §1

[4] = compound: CC1=C(SC2=C1C(=N[C@H](C3=NN=C(N32)C)CC(=O)N)C4=CC=C(C=C4)Cl)C
How it was run: as §1

[5] = compound: c1ccc([C@@H]2C[C@H]2NC2CCNCC2)cc1
How it was run: as §1

Measured: log2 fold change

ICMT (UniProt O60725)
inactive: [1] 0.047 | [2] 0.115 | [3] 0.07

GREB1 (UniProt Q4ZG55)
inactive: [4] 0.095 | [2] 0.175 | [3] 0.037 | [5] -0.1

HDHD2 (UniProt Q9H0R4)
Chain of UniProt Q9H0R4 (Q9H0R4 whole entry, looked up): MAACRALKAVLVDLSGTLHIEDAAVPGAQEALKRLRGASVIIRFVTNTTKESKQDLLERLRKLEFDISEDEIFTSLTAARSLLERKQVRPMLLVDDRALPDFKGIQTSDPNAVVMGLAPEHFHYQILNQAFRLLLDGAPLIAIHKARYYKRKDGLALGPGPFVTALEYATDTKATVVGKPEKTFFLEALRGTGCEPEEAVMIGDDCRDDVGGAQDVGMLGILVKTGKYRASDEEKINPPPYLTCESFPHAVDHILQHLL
inactive: [1] -0.044 | [4] 0.006 | [2] -0.003 | [3] 0.03 | [5] -0.031

FYB1 isoform 3 (UniProt O15117)
inactive: [1] -0.09 | [2] 0.005 | [3] -0.017

GLB1 (UniProt P16278)
inactive: [1] 0.042 | [4] -0.065 | [2] 0.011 | [3] -0.043 | [5] 0.026

GPS2 (UniProt Q13227)
inactive: [1] 0.015 | [2] 0 | [3] 0.039

HAX1 (UniProt O00165)
inactive: [1] -0.112 | [4] -0.008 | [2] 0.063 | [3] 0.008 | [5] -0.002

GMEB2 (UniProt Q9UKD1)
Chain of UniProt Q9UKD1 (Q9UKD1 whole entry, looked up): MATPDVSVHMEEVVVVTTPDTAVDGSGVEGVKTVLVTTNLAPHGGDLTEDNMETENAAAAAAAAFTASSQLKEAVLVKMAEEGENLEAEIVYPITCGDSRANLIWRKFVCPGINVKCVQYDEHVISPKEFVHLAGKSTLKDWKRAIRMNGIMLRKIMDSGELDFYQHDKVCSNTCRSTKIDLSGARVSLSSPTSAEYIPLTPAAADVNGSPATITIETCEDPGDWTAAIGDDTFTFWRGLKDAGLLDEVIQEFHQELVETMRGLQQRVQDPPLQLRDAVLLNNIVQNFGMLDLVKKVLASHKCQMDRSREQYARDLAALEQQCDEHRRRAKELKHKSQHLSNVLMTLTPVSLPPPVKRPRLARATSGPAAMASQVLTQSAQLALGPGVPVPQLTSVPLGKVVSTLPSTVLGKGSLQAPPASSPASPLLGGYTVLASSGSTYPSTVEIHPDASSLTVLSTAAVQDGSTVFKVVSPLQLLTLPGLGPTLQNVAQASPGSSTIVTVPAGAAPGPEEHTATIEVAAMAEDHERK
inactive: [1] 0.037 | [4] 0.073 | [2] 0.068 | [3] -0.007 | [5] -0.016

FMR1 (UniProt Q06787)
inactive: [4] -0.237 | [5] -0.038

HDAC6 (UniProt Q9UBN7)
Chain of UniProt Q9UBN7 (Q9UBN7 whole entry, looked up): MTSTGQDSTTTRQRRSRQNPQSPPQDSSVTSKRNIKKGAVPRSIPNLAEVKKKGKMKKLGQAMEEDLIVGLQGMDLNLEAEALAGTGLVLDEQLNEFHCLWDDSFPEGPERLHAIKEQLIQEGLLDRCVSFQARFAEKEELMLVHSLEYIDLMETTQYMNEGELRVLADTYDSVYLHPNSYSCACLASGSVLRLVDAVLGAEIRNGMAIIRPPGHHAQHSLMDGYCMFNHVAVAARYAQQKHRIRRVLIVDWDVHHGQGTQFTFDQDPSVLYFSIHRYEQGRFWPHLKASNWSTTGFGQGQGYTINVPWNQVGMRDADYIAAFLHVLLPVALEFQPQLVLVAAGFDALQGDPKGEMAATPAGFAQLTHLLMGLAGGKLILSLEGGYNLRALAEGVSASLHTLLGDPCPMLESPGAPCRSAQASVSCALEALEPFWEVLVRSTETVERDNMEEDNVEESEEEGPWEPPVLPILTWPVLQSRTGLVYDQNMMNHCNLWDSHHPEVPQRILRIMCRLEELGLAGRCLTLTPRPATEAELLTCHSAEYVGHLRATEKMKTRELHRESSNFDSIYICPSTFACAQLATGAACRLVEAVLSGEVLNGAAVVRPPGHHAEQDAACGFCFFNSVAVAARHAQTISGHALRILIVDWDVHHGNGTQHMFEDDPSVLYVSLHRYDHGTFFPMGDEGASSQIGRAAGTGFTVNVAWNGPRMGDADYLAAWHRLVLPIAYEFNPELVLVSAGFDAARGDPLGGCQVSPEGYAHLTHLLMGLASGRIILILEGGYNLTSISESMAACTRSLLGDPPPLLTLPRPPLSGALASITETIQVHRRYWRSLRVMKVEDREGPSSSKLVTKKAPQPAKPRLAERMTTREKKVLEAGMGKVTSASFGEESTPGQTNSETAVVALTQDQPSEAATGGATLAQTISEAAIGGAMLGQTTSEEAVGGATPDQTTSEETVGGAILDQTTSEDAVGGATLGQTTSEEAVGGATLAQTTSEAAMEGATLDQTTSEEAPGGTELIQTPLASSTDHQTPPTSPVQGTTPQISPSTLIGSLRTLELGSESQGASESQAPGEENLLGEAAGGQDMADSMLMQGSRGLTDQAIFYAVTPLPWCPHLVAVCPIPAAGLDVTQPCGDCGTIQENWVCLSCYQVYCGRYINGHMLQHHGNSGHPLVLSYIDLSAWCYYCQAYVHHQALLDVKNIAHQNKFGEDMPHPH
inactive: [1] 0.159 | [4] 0.008 | [2] -0.001 | [3] -0.002 | [5] 0.009

HNRNPF (UniProt P52597)
inactive: [1] -0.032 | [4] -0.049 | [2] -0.019 | [3] -0.02 | [5] -0.017

IDH3A isoform 2 (UniProt P50213)
Chain of UniProt P50213 (P50213 whole entry, looked up): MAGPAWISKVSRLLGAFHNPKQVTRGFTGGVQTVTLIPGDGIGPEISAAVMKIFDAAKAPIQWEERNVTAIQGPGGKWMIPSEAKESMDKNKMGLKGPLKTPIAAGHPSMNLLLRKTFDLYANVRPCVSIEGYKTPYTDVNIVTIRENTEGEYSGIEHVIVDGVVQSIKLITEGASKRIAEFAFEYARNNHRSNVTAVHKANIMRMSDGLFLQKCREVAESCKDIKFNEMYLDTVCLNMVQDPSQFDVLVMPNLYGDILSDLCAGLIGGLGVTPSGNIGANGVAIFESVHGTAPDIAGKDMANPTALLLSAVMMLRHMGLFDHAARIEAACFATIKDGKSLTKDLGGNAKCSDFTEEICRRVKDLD
inactive: [1] 0.118 | [4] 0.251 | [3] -0.069 | [5] -0.059

HS1BP3 (UniProt Q53T59)
inactive: [1] -0.046 | [4] 0.087 | [2] -0.001 | [5] -0.203

FBXO9 (UniProt Q9UK97)
Chain of UniProt Q9UK97 (Q9UK97 whole entry, looked up): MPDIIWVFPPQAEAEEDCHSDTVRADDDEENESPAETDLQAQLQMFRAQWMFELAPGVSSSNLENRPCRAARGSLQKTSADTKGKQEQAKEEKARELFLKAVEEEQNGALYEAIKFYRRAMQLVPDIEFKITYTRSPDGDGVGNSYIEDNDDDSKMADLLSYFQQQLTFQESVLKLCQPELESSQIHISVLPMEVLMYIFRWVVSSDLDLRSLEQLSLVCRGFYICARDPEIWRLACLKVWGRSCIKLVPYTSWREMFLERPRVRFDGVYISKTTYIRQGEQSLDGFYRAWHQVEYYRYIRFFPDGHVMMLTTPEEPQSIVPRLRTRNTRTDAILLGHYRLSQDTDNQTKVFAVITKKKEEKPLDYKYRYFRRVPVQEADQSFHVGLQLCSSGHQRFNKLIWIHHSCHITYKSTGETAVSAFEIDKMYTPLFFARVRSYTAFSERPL
inactive: [1] -0.011 | [4] 0.23 | [2] 0.016 | [3] 0.161 | [5] 0.07

HOMER1 (UniProt Q86YM7)
inactive: [1] -0.08 | [4] 0.035 | [2] 0.02 | [3] -0.005 | [5] 0.007

GEMIN2 (UniProt O14893)
inactive: [1] 0.044 | [4] 0.013 | [2] -0.049 | [5] 0.025

GAB2 (UniProt Q9UQC2)
inactive: [4] 0.153 | [2] -0.059 | [3] 0.396 | [5] -0.034

FUBP3 (UniProt Q96I24)
inactive: [1] 0.009 | [4] 0.002 | [2] 0.017 | [3] 0.065 | [5] 0.006

FOXO3 (UniProt O43524)
inactive: [4] 0.065 | [2] 0.012 | [3] 0.125 | [5] -0.039

IGF2 isoform 3 (UniProt P01344)
inactive: [2] 0.077

FHOD1 (UniProt Q9Y613)
Chain of UniProt Q9Y613 (Q9Y613 whole entry, looked up): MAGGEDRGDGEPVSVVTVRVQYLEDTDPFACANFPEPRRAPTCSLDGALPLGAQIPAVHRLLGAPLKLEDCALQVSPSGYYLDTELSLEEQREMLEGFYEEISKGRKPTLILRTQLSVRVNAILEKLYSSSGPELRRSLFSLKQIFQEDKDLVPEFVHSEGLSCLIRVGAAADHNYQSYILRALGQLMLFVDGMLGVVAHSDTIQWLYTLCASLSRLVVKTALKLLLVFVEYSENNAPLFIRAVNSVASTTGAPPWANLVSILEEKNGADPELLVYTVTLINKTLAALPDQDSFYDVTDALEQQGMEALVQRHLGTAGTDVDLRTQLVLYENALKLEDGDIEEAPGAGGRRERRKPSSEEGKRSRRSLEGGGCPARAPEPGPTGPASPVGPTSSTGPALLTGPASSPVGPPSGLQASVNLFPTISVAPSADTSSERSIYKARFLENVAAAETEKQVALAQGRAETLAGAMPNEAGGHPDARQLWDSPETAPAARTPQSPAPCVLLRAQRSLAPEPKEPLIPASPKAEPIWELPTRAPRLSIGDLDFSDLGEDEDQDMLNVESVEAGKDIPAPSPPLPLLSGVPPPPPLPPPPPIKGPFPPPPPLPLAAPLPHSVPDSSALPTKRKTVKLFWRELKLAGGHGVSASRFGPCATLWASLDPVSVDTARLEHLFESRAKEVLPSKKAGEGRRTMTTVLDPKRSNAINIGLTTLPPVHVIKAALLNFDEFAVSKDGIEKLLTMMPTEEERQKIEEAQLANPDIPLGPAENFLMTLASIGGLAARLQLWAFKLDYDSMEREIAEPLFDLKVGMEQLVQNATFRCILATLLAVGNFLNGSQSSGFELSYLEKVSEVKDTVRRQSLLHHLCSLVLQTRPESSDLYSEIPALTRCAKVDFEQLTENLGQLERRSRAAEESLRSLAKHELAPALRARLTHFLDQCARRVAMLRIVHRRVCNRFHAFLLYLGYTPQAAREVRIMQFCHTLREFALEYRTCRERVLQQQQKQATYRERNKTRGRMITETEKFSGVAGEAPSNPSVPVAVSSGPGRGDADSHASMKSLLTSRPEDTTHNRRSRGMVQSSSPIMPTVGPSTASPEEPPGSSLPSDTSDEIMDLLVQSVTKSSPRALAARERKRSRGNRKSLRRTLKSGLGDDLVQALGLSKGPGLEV
inactive: [1] -0.033 | [4] -0.065 | [2] 0.086 | [5] -0.034

HNRNPUL1 (UniProt M0R247)
inactive: [4] 0.079 | [3] 0.204 | [5] 0.122

HDAC7 isoform 5 (UniProt Q8WUI4)
inactive: [1] -0.008 | [4] 0.039 | [2] -0.004 | [3] -0.026 | [5] -0.003

H2AZ1 (UniProt P0C0S5)
Chain of UniProt P0C0S5 (P0C0S5 whole entry, looked up): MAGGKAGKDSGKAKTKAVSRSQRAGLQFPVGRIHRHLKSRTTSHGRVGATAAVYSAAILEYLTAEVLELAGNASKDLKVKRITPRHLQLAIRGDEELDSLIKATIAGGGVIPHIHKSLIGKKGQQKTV
inactive: [1] 0.12 | [4] -0.153 | [2] -0.247 | [3] -0.021 | [5] 0.123

FCHO1 (UniProt O14526)
Chain of UniProt O14526 (O14526 whole entry, looked up): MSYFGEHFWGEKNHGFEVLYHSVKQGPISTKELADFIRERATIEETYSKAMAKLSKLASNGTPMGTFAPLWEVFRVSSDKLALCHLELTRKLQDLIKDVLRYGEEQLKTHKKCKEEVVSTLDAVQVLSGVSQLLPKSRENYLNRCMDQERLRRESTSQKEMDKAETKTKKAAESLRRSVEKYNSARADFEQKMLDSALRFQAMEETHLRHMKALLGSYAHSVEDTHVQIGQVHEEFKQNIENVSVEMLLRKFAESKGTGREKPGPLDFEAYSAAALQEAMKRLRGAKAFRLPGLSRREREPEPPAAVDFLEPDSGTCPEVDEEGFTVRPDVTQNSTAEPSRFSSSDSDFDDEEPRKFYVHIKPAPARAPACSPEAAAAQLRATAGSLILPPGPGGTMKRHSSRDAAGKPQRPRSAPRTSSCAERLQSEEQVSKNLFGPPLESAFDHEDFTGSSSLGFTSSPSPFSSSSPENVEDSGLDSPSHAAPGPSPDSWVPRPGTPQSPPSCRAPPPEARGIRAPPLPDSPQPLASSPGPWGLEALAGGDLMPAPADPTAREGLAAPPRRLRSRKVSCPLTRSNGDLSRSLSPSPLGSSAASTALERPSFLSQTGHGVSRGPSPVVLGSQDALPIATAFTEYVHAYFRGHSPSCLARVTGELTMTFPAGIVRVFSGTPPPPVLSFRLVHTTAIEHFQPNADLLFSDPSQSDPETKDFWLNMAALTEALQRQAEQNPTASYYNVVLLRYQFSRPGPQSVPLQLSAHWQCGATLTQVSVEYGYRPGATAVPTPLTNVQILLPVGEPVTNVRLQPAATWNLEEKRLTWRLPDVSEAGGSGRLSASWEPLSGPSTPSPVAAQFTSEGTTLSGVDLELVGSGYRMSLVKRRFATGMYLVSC
inactive: [4] 0.013 | [2] 0.125 | [3] 0.022 | [5] -0.065

FIZ1 (UniProt Q96SL8)
inactive: [4] -0.297 | [2] -0.097 | [5] 0.044
